Calb FLC: affects C. albicans growth with fluconazole; C. albicans CaCi-2 (fluconazole-resistant clinical isolate) + fluconazole, Alamar Blue growth, 48 h; growth inhibition, % (no concentration beside the values); actives 0.57% (n = 300,000); AID 1979;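 active = growth inhibition above about 58% in most replicates, limit read from the data, passing the limit was not always enough; inconclusive = exactly half the replicates above a set limit; inactive = most replicates below a set limit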;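 note: all wells also contain fluconazole at 8 µg/ml as a sub-toxic cotreatment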
FAS-TE inh: inhibitors of human fatty acid synthase thioesterase domain; P49327; AID 602261; actives 0.67% (n = 360,000); recombinant FAS-TE, OMFH fluorogenic substrate, fluorescence endpoint; inhibition, % at 15 µM;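 active = compounds whose normalised, plate-corrected inhibition of enzyme fluorescence in the single-dose primary screen is 50% or more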
ATG4B inh: ATG4B (human) cysteine protease inhibition; actives 0.51% (n = 340,000); AID 504462; ATG4B cleavage of LC3-PLA2, NBD-HPC fluorescence, 1 h; inhibition, % at 8.33 µM; Q9Y4P1; in the data active = inhibition above about 40%
Target sequence (Q9Y4P1 whole entry, looked up): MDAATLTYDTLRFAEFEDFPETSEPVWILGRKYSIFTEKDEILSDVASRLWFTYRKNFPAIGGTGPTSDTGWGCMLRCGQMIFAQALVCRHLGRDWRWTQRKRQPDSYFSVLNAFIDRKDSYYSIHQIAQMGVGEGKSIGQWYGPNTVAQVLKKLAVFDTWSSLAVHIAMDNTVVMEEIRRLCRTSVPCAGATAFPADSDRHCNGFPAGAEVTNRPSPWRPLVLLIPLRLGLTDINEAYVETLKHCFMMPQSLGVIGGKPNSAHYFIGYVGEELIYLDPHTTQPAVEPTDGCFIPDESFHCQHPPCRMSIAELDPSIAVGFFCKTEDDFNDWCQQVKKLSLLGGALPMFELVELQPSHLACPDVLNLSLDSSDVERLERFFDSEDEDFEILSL
SUMO Mot1 rescue: SUMOylation pathway inhibition by Mot1-301 growth rescue; AID 2716; actives 1% (n = 320,000); S. cerevisiae Mot1-301 growth rescue, ATP luminescence, 38.5C; percent above DMSO median, 100 means doubled; growth rescue, % at 18.8 µM;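 active = every valid replicate shows activation above 250% relative to neutral control wells; inactive = the rest, any valid replicate at or below 250%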
NadD inh: blocks S. aureus nicotinate mononucleotide adenylyltransferase. purified NadD enzyme, colorimetric absorbance read-out. inhibition, % at 20 µM. actives 0.78% (n = 360,000); in the data active = inhibition above about 26%
FAS-TE conf: confirmation of human fatty acid synthase thioesterase inhibitors; shares compounds with FAS-TE inh; recombinant FAS-TE, OMFH fluorogenic substrate, fluorescence; inhibition, % at 15 µM; actives 45% (n = 2,300); AID 624325;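 active = compounds inhibiting the enzyme by at least 50% at 15 µM in any one of the replicates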
Large screens that a line does not name were inactive (follow-up assays come after a bar, where shown). Compounds with a hit are over-represented: about 3.1% of the library has one in this group of screens.

COc1cc2ncc(S(=O)(=O)c3ccccc3)c(N3CCC4(CC3)OCCO4)c2cc1OC	FAS-TE inh 82 | FAS-TE conf 82
COc1ccc(-c2cc(C)no2)cc1S(=O)(=O)Nc1ccccc1	none
CS(=O)(=O)Nc1ccc(C(=O)NCCSc2ccc(Cl)cc2)cc1	none
Cc1ccc(S(=O)(=O)N2CCN(c3ccnc4cc(Cl)ccc34)CC2)cc1	FAS-TE inh 63.7 | FAS-TE conf inactive
O=C(OCc1ccc([N+](=O)[O-])cc1)c1cc([N+](=O)[O-])ccc1N1CCOCC1	FAS-TE inh 79.8 | FAS-TE conf 75.8
CC1CN(C(=O)c2ccc(-c3cccc(C(F)(F)F)c3)o2)CC(C)O1 (stereo not given)	none
COC(=O)c1cc(NC(=O)N2c3ccccc3Sc3ccccc32)cc(C(=O)OC)c1	FAS-TE inh 72.1 | FAS-TE conf inactive
COc1ccc(CCN(C)C(=O)C2CCN(C(=O)Nc3ccccc3)CC2)cc1OC	none
O=C(Cn1cc([N+](=O)[O-])ccc1=O)N1CCc2ccccc21	none (no result: Calb FLC)
CCc1ccc(NS(=O)(=O)c2cc3c(cc2C)n(C)c(=O)c(=O)n3C)cc1	FAS-TE inh 74 | FAS-TE conf 83
CCOC(=O)c1sc(N2C(=O)C(O)=C(C(=O)c3ccco3)C2c2ccc([N+](=O)[O-])cc2)nc1C (stereo not given)	FAS-TE inh 56.4 | FAS-TE conf 72.7
CN(C(=O)c1cccc(NC(=O)Cc2ccc(NC(=O)C3CCN(S(=O)(=O)c4cccc([N+](=O)[O-])c4)CC3)cc2)c1)C1CCCC1	FAS-TE inh 59 (no result: Calb FLC, SUMO Mot1 rescue) | FAS-TE conf inactive
CCN1C(=O)[C@H]2[C@@H](c3ccc(-c4ccc(F)cc4)c(OC)c3)N[C@@](Cc3ccccc3)(C(=O)OC)[C@H]2C1=O	FAS-TE inh 89.8 (no result: Calb FLC) | FAS-TE conf inactive
CC1=NN(c2nc(-c3ccc(C)cc3)cs2)C(=O)C1N=Nc1ccccc1O (stereo not given)	none
COCC(=O)Nc1cc([N+](=O)[O-])ccc1OC	none
COC(=O)[C@H]1[C@H]2C[C@@H]3c4[nH]c5cc(OC)ccc5c4CCN3C[C@H]2C[C@@H](OC(=O)/C=C/c2cc(OC)c(OC)c(OC)c2)[C@@H]1OC	FAS-TE inh 54.2 (no result: Calb FLC) | FAS-TE conf inactive
CCN(C(=O)COC(=O)/C=C/c1ccc(OC(F)F)c(OC)c1)C1CCS(=O)(=O)C1 (stereo not given)	none (no result: Calb FLC)
CC(=O)Nc1ccc(C=NNC(=O)CCCC(=O)NN=Cc2ccc(NC(C)=O)cc2)cc1	none (no result: Calb FLC, SUMO Mot1 rescue)
C[C@]12C(=O)N(c3ccc(C(F)(F)F)cc3)C(=O)N1[C@@H]1c3ccccc3OC[C@@H]1[C@H]2c1ccccc1	FAS-TE inh 60 | FAS-TE conf inactive
COc1ccc(CCC(=O)NNC(=O)Nc2cccc(Cl)c2)cc1	none
COc1ccc(NS(=O)(=O)c2cc(NC(=O)COc3ccc(OC)cc3)ccc2N2CCOCC2)cc1	FAS-TE inh 53 (no result: Calb FLC) | FAS-TE conf inactive
COc1ccc(-c2ccc(CN3C(CC(C)C)C(=O)N(Cc4cn(CCC5OCCO5)nn4)CCS3(=O)=O)cc2)cc1OC (stereo not given)	none (no result: Calb FLC, ATG4B inh, SUMO Mot1 rescue)
Cc1ccc(-n2c(SCC(=O)c3c(N)n(C)c(=O)n(C)c3=O)nc3sc4c(c3c2=O)CCCC4)c(C)c1	FAS-TE inh 52.1 | FAS-TE conf inactive
Cc1ccc(COC(=O)c2cc([N+](=O)[O-])ccc2N2CCOCC2)cc1	FAS-TE inh 53.9 (no result: ATG4B inh) | FAS-TE conf 52.0
CCOC(=O)c1cc2c(=Cc3ccc(N(C)C)cc3)c3ccccc3n2[n+]1C	FAS-TE inh 62.0 (no result: Calb FLC, SUMO Mot1 rescue) | FAS-TE conf 60.9
